From PubChem
HEK293 tox: cytotoxicity counter-screen for GLP-1 receptor inverse agonists; 0.13% of 410,000 active; HEK293 cAMP-luciferase reporter cells, luminescence, 24 h; Potency, µM (top dose mostly 38.3 µM), inactives show at the top dose activity change, negative = inhibition, actives largely listed as inhibitors;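 further: loss of luciferase light is scored as toxicity; on the % scale 0 is the no-effect control and ±100 the full control effect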
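MLSMR compounds, 24 hr on cells at 37 deg C/5% CO2; luminescence after luciferase reagent (12 min RT). Inhibition counted as the undesired cytotoxic outcome.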
GLP-1R agonist: agonists of human GLP-1 receptor; HEK293 GLP-1R CRE-luciferase, luminescence, 4-6 h; cells express a hypersensitive GLP-1R form; Potency, µM (titrated, usually from 45.6 µM), without a hit: at the top dose activation, actives largely listed as activators; 0.007% of 380,000 active; AID 624172; further: % of control where 0% means no effect
Target sequence (P43220 whole entry, looked up): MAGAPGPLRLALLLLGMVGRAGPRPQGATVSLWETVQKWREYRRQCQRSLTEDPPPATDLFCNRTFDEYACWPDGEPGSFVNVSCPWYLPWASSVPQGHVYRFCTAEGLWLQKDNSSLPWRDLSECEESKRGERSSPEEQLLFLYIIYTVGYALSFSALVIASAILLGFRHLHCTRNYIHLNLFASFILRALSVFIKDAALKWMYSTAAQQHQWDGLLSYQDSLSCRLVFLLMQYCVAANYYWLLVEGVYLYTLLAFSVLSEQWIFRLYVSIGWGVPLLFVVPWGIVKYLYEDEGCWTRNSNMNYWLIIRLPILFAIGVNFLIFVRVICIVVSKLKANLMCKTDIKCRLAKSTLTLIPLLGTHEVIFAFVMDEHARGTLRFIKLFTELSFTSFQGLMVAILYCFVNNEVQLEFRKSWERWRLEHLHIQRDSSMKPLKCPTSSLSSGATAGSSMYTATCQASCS
RORg inh: ROR gamma (mouse) transcription inhibition | P51450 | 5.4% of 310,000 active | Potency, µM (top dose mostly 53.6 µM), for inactives: top-dose activity change, negative = inhibition, most hits filed as inhibitors | AID 2551 | Drosophila S2 Gal4-RORgamma UAS-luciferase reporter, 20 h; further: on the % scale 0 is the no-effect control and ±100 the full control effect; nearly all actives have a fitted effect of over 60% in size
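A Gal4/UAS one-hybrid system in insect cells: metallothionein-promoter Gal4–ROR gamma fusion plus Photinus luciferase reporter. Copper sulfate 700 uM final, 20 hr ambient incubation, luminescent detection after 10 min with reagent.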
VP16 counter: counter-screen for ROR gamma inhibitors: Gal4-VP16 reporter; Drosophila S2 Gal4-VP16 UAS-luciferase, luminescence, 20 h; Potency, µM (highest dose often 53.6 µM), for the others: top-dose activity, negative = inhibition, actives largely listed as inhibitors; 3.5% of 310,000 active; AID 2546;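 further: Gal4-VP16 expression switched on by copper sulfate through the metallothionein promoter; on the % scale 0 is the no-effect control and ±100 the full control effect; nearly all actives have a fitted effect of over 50% in size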
GLP-1R inv ag: acts as inverse agonist at human GLP-1 receptor; P43220; HEK293 GLP-1R CRE-luciferase, luminescence, 24 h; GLP-1R form is constitutively active; Potency, µM (top dose mostly 38.3 µM), for inactives: top-dose activity change, negative = inhibition, actives largely listed as inhibitors; 1.6% of 410,000 active; further: on the % scale 0 is the no-effect control and ±100 the full control effect; nearly all actives have a fitted effect of over 55% in size
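HEK293 cells stably co-expressing a cAMP-responsive luciferase reporter and constitutively active GLP-1R were seeded, incubated 12 h, then exposed to compounds for 24 h at 37 C. Luminescence was read 12 min after detection reagent; inverse agonists lower signal.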
An asterisk follows results filed as active; [ ] = remark or other dose. An excerpt weighted towards active compounds, which were near 5.9% of everything screened. The call rests on the fitted dose curve; in most records, active means well fitted curve in the direction sought with a large enough effect; inconclusive means small, poorly fitted or top-dose-only effect, or another doubt; inactive means no such curve, though single readings can be large; an effect the other way counts as inactive or inconclusive. Potency means the concentration at half of the fitted maximal effect.

Screening CCN(CC)CCn1c(NS(=O)(=O)c2ccc(C)cc2)nc2ccccc21 returned HEK293 tox 17%, GLP-1R agonist 13% and GLP-1R inv ag 14%.
For CCOC(=O)c1cnc2ccccc2c1NCc1ccco1 the results were HEK293 tox -4%, GLP-1R agonist 27%, RORg inh 6.3µM*, VP16 counter inconclusive and GLP-1R inv ag -22%.
Screening Cc1ccc(NC(=S)NC2CCCC2)cc1C returned HEK293 tox inconclusive, GLP-1R agonist -2%, RORg inh 2.8µM*, VP16 counter 3.5µM* and GLP-1R inv ag inconclusive.
C[C@@H]1C(=O)N(S(=O)(=O)c2ccccc2[N+](=O)[O-])[C@H]1c1ccc(-c2ccccc2)cc1 was read as RORg inh 3% and VP16 counter -27%.
Cc1ccc(NC(=S)N2CCN(c3ccccn3)CC2)cc1C was read as HEK293 tox -13%, GLP-1R agonist 4%, RORg inh inconclusive, VP16 counter 13µM* and GLP-1R inv ag -16%.
`O=C(/C=C/c1cn(-c2ccccc2)nc1-c1cccnc1)c1ccco1` gave HEK293 tox inconclusive, GLP-1R agonist -5%, RORg inh 6.3µM*, VP16 counter inconclusive and GLP-1R inv ag inconclusive.
Cc1ccc(Nc2cc(C)c3c(O)cccc3n2)cc1C was read as HEK293 tox -8%, GLP-1R agonist 25%, RORg inh inconclusive, VP16 counter 10µM* and GLP-1R inv ag inconclusive.
`CCOC(=O)c1ccc2[nH]c(CSc3nnc(-c4cccc(F)c4)n3C)cc(=O)c2c1` gave HEK293 tox 2% and GLP-1R inv ag 8%.
For Cc1cccc(NC(=O)CSc2nc3c(c(=O)[nH]2)CN(Cc2ccc4c(c2)OCO4)CC3)c1C the results were HEK293 tox -11% and GLP-1R inv ag 4%.
Screening COc1ccc(Cl)cc1NC(=S)NCc1ccco1 returned HEK293 tox 3%, GLP-1R agonist -8%, RORg inh 18µM*, VP16 counter inconclusive and GLP-1R inv ag 0%.
Cc1cccc(NC(=S)N(c2ccccc2)C(C)C)c1C was read as HEK293 tox -6%, GLP-1R agonist 1%, RORg inh 14µM*, VP16 counter 25µM* and GLP-1R inv ag 10%.
`O=C(c1cc2cc(F)ccc2[nH]1)N1CCN(c2cccc(Cl)c2)CC1` gave HEK293 tox 0%, GLP-1R agonist -4%, RORg inh 8%, VP16 counter 10% and GLP-1R inv ag -7%.
For Cc1cccc(OC(C)C(=O)Nc2cc(S(=O)(=O)N3CCCCC3)ccc2C)c1 (stereo not given) the results were HEK293 tox 0%, GLP-1R agonist 3% and GLP-1R inv ag inconclusive.
`O=C(c1cc(-c2ccc3c(c2)OCO3)on1)N1CCCCC1` gave HEK293 tox 4%, GLP-1R agonist 1%, RORg inh inconclusive, VP16 counter 11µM* and GLP-1R inv ag inconclusive.
CCc1ccc(NC(=O)C(=O)NCCc2csc(-c3cccc(F)c3)n2)cc1 was read as HEK293 tox 3% and GLP-1R inv ag 7%.
Screening Cc1cccc(NC(=S)NCCN2CCOCC2)c1 returned HEK293 tox 5%, GLP-1R agonist -2%, RORg inh inconclusive, VP16 counter inconclusive and GLP-1R inv ag 23%.
CCOc1ccc(NC(=O)c2nnn(-c3ccc(F)c(Cl)c3)c2C)cc1 was read as HEK293 tox 0% and GLP-1R inv ag -1%.
For Cc1[nH]c(-c2ccc(F)cc2)cc1C(=O)N1CCN(c2cccc(Cl)c2)CC1 the results were HEK293 tox inconclusive, GLP-1R agonist 6%, RORg inh 16%, VP16 counter -4% and GLP-1R inv ag 5µM*.
COc1ccc(OCc2cc(=O)c3ccc4c(c3o2)C=CC(C)(C)O4)cc1OC was read as HEK293 tox -2%, GLP-1R agonist 9% and GLP-1R inv ag -3%.
`Cc1cccc(N2CCN(C(=O)c3ccc(CS(=O)c4cccc(Cl)c4)o3)CC2)c1C` (stereo not given) gave HEK293 tox inconclusive and GLP-1R inv ag 1µM*.
